Compounds with a hit are over-represented: about 3.4% of the library has one in this group of screens.
NTR1 agonist – NTR1 (human) agonism | P30989 | NTR1-U2OS beta-arrestin-GFP spot imaging, agonist mode | activation, % at 20 µM | actives 0.17% (n = 330,000);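 active means activation at or above 40% of the spot to cytoplasm intensity ratio, with at least 20 cells analyzed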;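 further: 0% = DMSO without peptide and 100% = 100 nM NTR1 peptide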
MEKK3 PB1 HTS – MEKK3-MEK5 PB1 interaction, increase or decrease | bead-based flow cytometry, Alexa488-MEK5 binding to MEKK3; actives lie on both sides; 0 = blocked by unlabeled MEK5, 100 = vehicle | binding response (% of control), % at 10 µM | actives 1.4% (n = 290,000) | AID 1529;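 active means binding response more than 3 SD above or below the average of its plate-row segment, actives on both sides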;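 further: Alexa488 bead fluorescence after subtracting the streptavidin-only scavenger bead signal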
Target sequence (Q99759 whole entry, looked up): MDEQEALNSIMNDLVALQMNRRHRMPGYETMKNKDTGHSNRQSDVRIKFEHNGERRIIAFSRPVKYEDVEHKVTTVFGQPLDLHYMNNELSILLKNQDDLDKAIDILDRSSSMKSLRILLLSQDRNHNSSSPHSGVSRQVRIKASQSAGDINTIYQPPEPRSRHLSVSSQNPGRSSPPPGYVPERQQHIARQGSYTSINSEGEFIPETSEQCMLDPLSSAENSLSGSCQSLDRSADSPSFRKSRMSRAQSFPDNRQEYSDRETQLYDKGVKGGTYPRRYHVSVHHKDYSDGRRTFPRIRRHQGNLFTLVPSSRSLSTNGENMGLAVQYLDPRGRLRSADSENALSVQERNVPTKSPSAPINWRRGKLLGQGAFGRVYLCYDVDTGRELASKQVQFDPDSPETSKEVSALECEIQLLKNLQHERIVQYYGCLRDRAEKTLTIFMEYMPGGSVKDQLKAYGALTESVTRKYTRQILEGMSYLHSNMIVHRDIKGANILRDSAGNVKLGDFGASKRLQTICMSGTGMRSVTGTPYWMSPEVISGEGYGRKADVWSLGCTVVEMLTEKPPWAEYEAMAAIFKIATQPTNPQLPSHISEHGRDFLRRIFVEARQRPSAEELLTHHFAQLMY
ANO1 block – blocks the mouse calcium-activated chloride channel TMEM16A; Q8BHY3; HEK293 TMEM16A/YFP iodide influx fluorescence, ionomycin; normalized B-score (activity score, 25-100; higher = stronger inhibition) at 10 µM; actives 1.2% (n = 310,000); AID 588511;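 active means ratio plate-corrected score three or more library SD toward inhibition, starting fluorescence score within five deviations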;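 further: score derived from kinetic fluorescence span divided by baseline fluorescence per well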
TMEM16A act – activates or potentiates the mouse TMEM16A chloride channel | HEK293 TMEM16A/YFP-H148Q/I152L, iodide quench fluorescence; active compounds read low | B-score at 10 µM | AID 623877 | actives 0.3% (n = 340,000) | Q8BHY3;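 active means fluorescence-ratio B-score plate-corrected deviation score at least 3 library SD below zero, with starting fluorescence score within 5 deviations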;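 further: channel opened by trigger with iodide after compound preincubation; score built on the fluorescence ratio of max minus min over baseline; more negative score means more quench and so TMEM16A activation or potentiation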
MEKK2mut PB1 HTS – signal of MEK5 binding to mutant human MEKK2 PB1 domain; bead flow cytometry, Alexa488-MEK5 binding to MEKK2 mutant; percent response, % at 10 µM; actives 0.35% (n = 290,000); in the data active means percent response above about 24%, passing the limit was not always enough
MEKK2wt PB1 HTS – raises or lowers MEK5 binding to wildtype human MEKK2 PB1 domain | Q9Y2U5 | bead flow cytometry, Alexa488-MEK5 binding to MEKK2 WT; actives lie on both sides | actives 1.1% (n = 290,000) | binding response (% of control), % at 10 µM; in the data active means binding response below about 67% or above about 130%
TMEM16A reconf – reconfirmed blocker of mouse TMEM16A calcium-activated chloride channel | shares compounds with ANO1 block | HEK293 TMEM16A/YFP-H148Q, iodide quench fluorescence; ionomycin added to raise cell calcium | inhibition, % at 10 µM | actives 39% (n = 2,300) | AID 652189;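 active means mean duplicate percent inhibition, scaled so buffer wells are 0 and the reference blocker 100, over three buffer SD above buffer mean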
TMEM16A Ca cntr – counter-screen for TMEM16A inhibitors: effect on calcium mobilization; shares compounds with ANO1 block; TMEM16A/YFP HEK293, Fluo4 calcium mobilization; calcium response (% of ionomycin), % at 10 µM; actives 2% (n = 2,300); AID 652231;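 active means duplicate-averaged calcium signal over 20% of the ionomycin maximum, relative to buffer baseline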;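 further: each well's signal is peak minus trough fluorescence divided by its pre-addition baseline; 0% = buffer wells and 100% = ionomycin wells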
Parental YFP cnt – parental YFP-HEK293 iodide quench counter-screen activity. shares compounds with ANO1 block. ionomycin. YFP ratio F(max-min)/F0 at 10 µM. 2,300 tested, under 10 active. AID 652233;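 active means yellow fluorescent protein signal ratio exceeding the buffer control mean by over 5 SD of those controls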;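 further: ratio is mean of duplicate wells from kinetic YFP trace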
ClC-1 inh – blocks the rat ClC-1 voltage-dependent chloride channel; ratio percent, % at 10 µM; CHO ClC-1-YFP, iodide influx fluorescence quench; iodide control reads 0, buffer control 100; shares compounds with ANO1 block; 2,300 tested, under 10 active;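 active means duplicate-mean ratio percent above the mean of iodide-only control wells, which defines zero, plus 5 of their SD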;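 further: higher percent means stronger block of ClC-1 iodide influx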
Starred values were filed as active, the others as inactive.

Screening COc1ccccc1OCCNC(=O)Nc1cc(F)c(F)cc1Cl returned NTR1 agonist 2, MEKK3 PB1 HTS 100, ANO1 block inactive, TMEM16A act inactive, MEKK2mut PB1 HTS 0 and MEKK2wt PB1 HTS 101.
COc1ccccc1-c1nc(C#N)c(N2CCc3ccccc3C2)o1 was read as NTR1 agonist 21, MEKK3 PB1 HTS 98, ANO1 block 100*, TMEM16A act inactive, MEKK2mut PB1 HTS 1, MEKK2wt PB1 HTS 96, TMEM16A reconf inactive, TMEM16A Ca cntr inactive, Parental YFP cnt -1.2 and ClC-1 inh -18.
Cn1cc(CN2CCN(CC(C)(C)C)C(CCO)C2)c2ccccc21 (stereo unspecified) was read as NTR1 agonist -1, MEKK3 PB1 HTS 101, ANO1 block inactive, TMEM16A act inactive, MEKK2mut PB1 HTS 4 and MEKK2wt PB1 HTS 109.
CCc1ccc([C@@H]2CC=C(C(=O)O)[C@H](c3ccc(F)cc3)N2S(=O)(=O)c2ccc(C)cc2)cc1 was read as NTR1 agonist 5, ANO1 block 100*, TMEM16A act inactive, TMEM16A reconf inactive, TMEM16A Ca cntr inactive, Parental YFP cnt -1 and ClC-1 inh -12.
Screening COc1ccc2oc3cc(C)[n+]([O-])c(-c4ccc(Br)cc4)c3c2c1 returned NTR1 agonist 9, MEKK3 PB1 HTS 103, ANO1 block 25*, TMEM16A act inactive, MEKK2mut PB1 HTS 21, MEKK2wt PB1 HTS 96, TMEM16A reconf 22%*, TMEM16A Ca cntr inactive, Parental YFP cnt -1.3 and ClC-1 inh -12.
Screening CC(=O)Nc1ccc(/C=N/N2C(=O)NC(C)(c3ccc(OC(F)F)cc3)C2=O)cc1 (stereo unspecified) returned NTR1 agonist 8, MEKK3 PB1 HTS 99, ANO1 block 100*, TMEM16A act -13*, MEKK2mut PB1 HTS 2, MEKK2wt PB1 HTS 98, TMEM16A reconf 93%*, TMEM16A Ca cntr inactive, Parental YFP cnt -0.96 and ClC-1 inh -6.
`Cc1ccc(-c2cc(-c3ccccc3)no2)cc1` gave NTR1 agonist 0, ANO1 block inactive and TMEM16A act inactive.
For CCN(CC)c1c(-c2ccccc2)c2cc(C)ccc2[nH]c1=O the results were NTR1 agonist -2, MEKK3 PB1 HTS 106, ANO1 block 25*, TMEM16A act inactive, MEKK2mut PB1 HTS 13, MEKK2wt PB1 HTS 103, TMEM16A reconf inactive, TMEM16A Ca cntr inactive, Parental YFP cnt -1.1 and ClC-1 inh -9.
`CC(=O)Nc1ccc(OC(F)(F)C(F)F)c(NC(C)=O)c1` gave NTR1 agonist 2, MEKK3 PB1 HTS 91, ANO1 block inactive, TMEM16A act inactive, MEKK2mut PB1 HTS -6 and MEKK2wt PB1 HTS 94.
CCN1/C(=C\C(=S)Nc2ccccc2)Sc2ccccc21 was read as NTR1 agonist 3, MEKK3 PB1 HTS 89, ANO1 block inactive, TMEM16A act inactive, MEKK2mut PB1 HTS -6 and MEKK2wt PB1 HTS 82.
`O=C(NCc1ccc(Cl)cc1Cl)c1ccccn1` gave NTR1 agonist -1, MEKK3 PB1 HTS 98, ANO1 block 25*, TMEM16A act inactive, MEKK2mut PB1 HTS 2, MEKK2wt PB1 HTS 98, TMEM16A reconf inactive, TMEM16A Ca cntr inactive, Parental YFP cnt -1.1 and ClC-1 inh -11.
`CC(C)N(Cc1nccn1C)C(=O)c1cc(COc2ccc3ncccc3c2)on1` gave NTR1 agonist 1, MEKK3 PB1 HTS 102, ANO1 block inactive, TMEM16A act inactive, MEKK2mut PB1 HTS 0 and MEKK2wt PB1 HTS 102.
For Cn1c(NN)nc2sc3c(c2c1=O)CC(C)(C)OC3 the results were NTR1 agonist 0, MEKK3 PB1 HTS 92, ANO1 block inactive, TMEM16A act inactive, MEKK2mut PB1 HTS -3 and MEKK2wt PB1 HTS 101.
For O=C(O)c1ccc(-c2nnc(-c3ccccc3)o2)cc1 the results were NTR1 agonist -1, MEKK3 PB1 HTS 98, ANO1 block inactive, TMEM16A act inactive, MEKK2mut PB1 HTS 4 and MEKK2wt PB1 HTS 98.
Screening COc1ccccc1NC(=O)c1ccc(C(=O)c2ccccc2)o1 returned NTR1 agonist 1, MEKK3 PB1 HTS 100, ANO1 block 100*, TMEM16A act inactive, MEKK2mut PB1 HTS -1, MEKK2wt PB1 HTS 97, TMEM16A reconf 19%*, TMEM16A Ca cntr inactive, Parental YFP cnt -0.96 and ClC-1 inh 1.
CC1SCC(=O)N(CC(=O)Nc2ccc3c(c2)OCO3)C1=O (stereo unspecified) was read as NTR1 agonist -1, MEKK3 PB1 HTS 102, ANO1 block inactive, TMEM16A act inactive, MEKK2mut PB1 HTS 11 and MEKK2wt PB1 HTS 108.
CC1(C)COCN1S(=O)(=O)c1ccc(C(=O)Nc2nnc(-c3ccc(Cl)s3)o2)cc1 was read as NTR1 agonist 2, ANO1 block 100*, TMEM16A reconf inactive, TMEM16A Ca cntr inactive, Parental YFP cnt -0.86 and ClC-1 inh -18.
Screening COc1ccc(C(=O)c2sc(Nc3ccccc3)nc2C)cc1 returned NTR1 agonist 7, MEKK3 PB1 HTS 111, ANO1 block inactive, TMEM16A act inactive, MEKK2mut PB1 HTS 16, MEKK2wt PB1 HTS 135*, TMEM16A reconf inactive, TMEM16A Ca cntr inactive, Parental YFP cnt -0.96 and ClC-1 inh -14.
Cc1cc(C)cc(NC(=O)C2CCCN2C(=O)NC2CCCCC2)c1 (stereo unspecified) was read as NTR1 agonist -2, MEKK3 PB1 HTS 96, ANO1 block inactive, TMEM16A act inactive, MEKK2mut PB1 HTS 2 and MEKK2wt PB1 HTS 93.
`Cc1cc(C)c(O)c(N)c1` gave MEKK3 PB1 HTS 103, MEKK2mut PB1 HTS -7 and MEKK2wt PB1 HTS 99.

High-throughput results: PubChem BioAssay, several laboratories
